Inconclusive results are not listed. Active and inactive are the calls of the source. Unless noted, calls follow the shape of the dose curve; as a rule, active = well fitted curve in either direction with a large enough effect (not every such curve was filed as active); inconclusive = small, poorly fitted or top-dose-only effect, or another doubt; inactive = flat fitted curve, though single readings scatter.
Columns and labels:
[1] = AP1 Signaling Pathway (AID 357); settings: ME-180 AP-1-bla reporter, EGF-induced, beta-lactamase ratio, 5 h; at 7.69 µM (top of the series) unless noted;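 also: ME-180 reporter cells stimulated with EGF at its EC50 level; % is scaled to controls: 0 for no effect and ±100 for the full control effect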
How it was run: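 Beta-lactamase reporter under AP-1 response element, ME-180 background. Stimulus: EC50 EGF. Compound exposure 5 h, 37 °C. Detection: CCF4, 2.5 h RT, 460/530 nm. Values: AC50 from titration.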

[2] = target: Cytochrome P450 1A2 (Homo sapiens) (UniProt P05177); experiment: p450-cyp1a2 (AID 410; calls by dose curve; also: potency is read from the fitted curve at half-maximal effect;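 as to activity change, negative = inhibition: -100% = full effect of reference inhibitor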)
How it was run: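 Luminescent readout of luciferin formed from Luciferin-ME by human CYP1A2; data normalized against complete inhibition by 57 uM furafylline. Enzyme 20nM, substrate 100uM at Km, 100mM KPO4 buffer, 60 min reaction at room temperature.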

[3] = NFAT Signaling Pathway (AID 444); settings: Jurkat NFAT-bla M1, carbachol, beta-lactamase ratio, 5 h; at 7.69 µM (top of the series) unless noted;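 also: carbachol stimulus at about its EC50 of 1 µM final; % is scaled to controls: 0 for no effect and ±100 for the full control effect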
How it was run: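 Jurkat cells with NFAT-driven β-lactamase reporter and co-expressed M1 receptor, stimulated with carbachol (final 1 uM, ~EC50), compound titration, 5 h at 37 °C. CCF4 loaded 1 h at RT; 460/530 nm ratio gave %activity and AC50.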

[4] = target: Glucocorticoid receptor (Homo sapiens) (UniProt P04150); experiment: GR-GFP Redistribution (AID 450;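 active = compounds whose dose series gives a full or clear partial fitted curve of increased nuclear translocation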; also: potency is read from the fitted curve at half-maximal effect); settings: U2OS GR-GFP nuclear translocation, laser cytometry, 2 h
[5] = target: Glucocorticoid receptor (Homo sapiens) (UniProt P04150); experiment: GR-EFC Redistribution (AID 451; calls by dose curve; also: potency is read from the fitted curve at half-maximal effect); settings: CHO-K1 GR-EFC translocation, beta-gal luminescence, 2 h
How it was run: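 CHO-K1 cells expressing nuclear EA and GR-ED fragments of b-gal; compounds titrated up to 46 uM final, 2 h at 37 C. GR nuclear translocation read as complemented b-gal luminescence after 1 h RT detection.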

[6] = target: Mitogen-activated protein kinase 10 (Mus musculus) (UniProt Q61831); experiment: JNK3 AlphaScreen Assay (AID 530);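 also: kinase came from lysate of stimulated human HepG2 cells; signal reports phosphorylation of biotinylated GST-cJun 1-79 at Ser73 with 10 µM ATP; % is scaled to controls: 0 for no effect and ±100 for the full control effect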
How it was run: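 Pre-activated (IL-1β/TNFα) JNK3 in HepG2 lysates phosphorylates biotin-GST-cJun(1-79), 10 uM ATP; anti-phospho-cJun(Ser73) AlphaScreen read at room temperature, pH 7.6 Tris buffer. Compounds pre-incubated 15 min as titrations.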

[7] = target: 3',5'-cyclic-AMP phosphodiesterase 4B (Homo sapiens) (UniProt Q07343); experiment: qHTS Assay for Inhibitors of PDE-IV (AID 607; active = well fitted activation curve with a large enough effect in the main read-out, with a control signal flat, not every such curve was filed as active; also: % of control where 0% means no effect)
How it was run: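 ACTOne HEK293 cells carry a modified cAMP-gated CNG channel and express endogenous PDE4; plated 1000 cells/well, compounds up to 22.9 uM final. Membrane-potential dye fluorescence (ex 535/em 590) was read; parental cells received 10 uM forskolin + 100 uM RO 20-1724.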

[8] = target: Guanine nucleotide-binding protein G(i) subunit alpha-1 (Homo sapiens) (UniProt P63096); experiment: qHTS Assay for Inhibitors of RGS12 GoLoco Motif Activity (Green Fluorophore) (AID 879; active = well fitted curve in the direction sought with a large enough effect; an effect the other way counts as inactive or inconclusive;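 also: 0% = labeled peptide with Gαi1 and full inhibition = labeled peptide alone without protein; negative values mean loss of peptide binding seen as reduced polarization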)
How it was run: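 Fluorescence polarization assay: 50 nM Gαi1 with 10 nM FITC-labeled RGS12 GoLoco peptide in 10 mM Tris pH 7.5, 150 mM NaCl, 0.1 mM GDP, 0.05% NP40, 10 min at room temperature with compound.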

[9] = target: Pyruvate kinase (Leishmania mexicana) (UniProt Q27686); experiment: qHTS Validation Assay for Inhibitors of Leishmania Mexicana Pyruvate Kinase (AID 945; active = well fitted curve in the direction sought with a large enough effect; an effect the other way counts as inactive or inconclusive;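 also: 0% = DMSO only neutral control wells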)
How it was run: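 Luminescent ATP detection (PKLight) after a 1 h room-temperature reaction of 0.2 nM LmPYK E451W mutant with 0.5 mM PEP and 0.1 mM ADP at pH 7.2. Activity is normalized to DMSO-only control wells.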

[10] = target: Pyruvate kinase PKM (Homo sapiens) (UniProt P14618); experiment: qHTS Assay for Activators of Human Muscle Pyruvate Kinase (AID 954; active = well fitted curve in the direction sought with a large enough effect, not every such curve was filed as active;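 also: 0% = uninhibited enzyme and -100% = no enzyme or full thiadiazolimine inhibition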)
How it was run: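 Luminescence from a luciferase ATP-detection/stop reagent reported PKM2 activity. Reactions contained 0.1 nM purified human enzyme, 0.5 mM PEP, 0.1 mM ADP and 7 mM MgCl2 at pH 7.2, run 1 h at RT.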

[11] = target: Alpha-galactosidase A (Homo sapiens) (UniProt P06280); experiment: Counterscreen for Glucocerebrosidase Inhibitors: qHTS Assay for Human alpha-Galactosidase at pH 4.5 (AID 992; active = well fitted curve in the direction sought with a large enough effect; an effect the other way counts as inactive or inconclusive; also: 0% is about no effect)
How it was run: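 Enzyme at 2 nM final was combined with compound (0.7 nM to 77 uM) and 80 uM 4-methylumbelliferyl alpha-D-galactopyranoside in 50 mM citric acid, 0.005% Tween-20, pH 4.5. After 20 min at room temperature, fluorescence was read (Ex 365/Em 440 nm); AC50 came from Hill fits.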

[12] = target: alpha-glucosidase (Oryza sativa, rice) (UniProt Q653V4); experiment: Counterscreen for Glucocerebrosidase Inhibitors: qHTS Assay for Rice alpha-Glucosidase at pH 5.0 (AID 997; active = well fitted curve in the direction sought with a large enough effect; an effect the other way counts as inactive or inconclusive;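 also: 0% = full activity with enzyme and -100% = basal without enzyme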)
How it was run: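 Rice alpha-glucosidase (4 nM final) with 400 uM 4-methylumbelliferyl-alpha-D-glucopyranoside in citrate buffer pH 5.0, 20 min at room temperature, stopped at pH 10; fluorescence 365/440 nm, compounds 0.7 nM–77 uM, AC50 from Hill fits.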

[13] = Stat Signaling Pathway (AID 446); settings: ME-180 SIE beta-lactamase reporter, IL-6 stimulated, 5 h; at 7.69 µM (top of the series) unless noted;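 also: ME-180 cervical cancer cells given 40 pM IL-6 alongside compound; SIE-controlled beta-lactamase reporter measured as 460/530 nm FRET emission ratio; % is scaled to controls: 0 for no effect and ±100 for the full control effect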
How it was run: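 ME-180 SIE-bla cells; overnight plating; cpd + IL-6 40 pM, 5 h, 37 C; LiveBLAzer 2.5 h RT; 460/530 nm emission ratio. Normalized to 300 pM IL-6 and 125 nM JAK inhibitor controls.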

Sequence of Pyruvate kinase PKM (Homo sapiens) (P14618 whole entry, looked up): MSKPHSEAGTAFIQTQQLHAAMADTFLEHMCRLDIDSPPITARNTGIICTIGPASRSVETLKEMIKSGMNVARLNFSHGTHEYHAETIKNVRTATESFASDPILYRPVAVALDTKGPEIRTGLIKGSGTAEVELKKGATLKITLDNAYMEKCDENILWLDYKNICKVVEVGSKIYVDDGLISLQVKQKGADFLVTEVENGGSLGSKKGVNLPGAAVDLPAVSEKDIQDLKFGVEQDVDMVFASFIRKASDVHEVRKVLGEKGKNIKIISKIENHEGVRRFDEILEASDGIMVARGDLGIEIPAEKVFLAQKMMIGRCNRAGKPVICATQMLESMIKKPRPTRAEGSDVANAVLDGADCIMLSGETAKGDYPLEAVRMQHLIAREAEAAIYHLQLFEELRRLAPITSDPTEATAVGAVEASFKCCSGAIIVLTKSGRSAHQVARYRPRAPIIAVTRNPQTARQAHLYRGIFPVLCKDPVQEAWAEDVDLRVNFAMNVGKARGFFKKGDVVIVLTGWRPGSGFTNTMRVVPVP
Sequence of Cytochrome P450 1A2 (Homo sapiens) (P05177 whole entry, looked up): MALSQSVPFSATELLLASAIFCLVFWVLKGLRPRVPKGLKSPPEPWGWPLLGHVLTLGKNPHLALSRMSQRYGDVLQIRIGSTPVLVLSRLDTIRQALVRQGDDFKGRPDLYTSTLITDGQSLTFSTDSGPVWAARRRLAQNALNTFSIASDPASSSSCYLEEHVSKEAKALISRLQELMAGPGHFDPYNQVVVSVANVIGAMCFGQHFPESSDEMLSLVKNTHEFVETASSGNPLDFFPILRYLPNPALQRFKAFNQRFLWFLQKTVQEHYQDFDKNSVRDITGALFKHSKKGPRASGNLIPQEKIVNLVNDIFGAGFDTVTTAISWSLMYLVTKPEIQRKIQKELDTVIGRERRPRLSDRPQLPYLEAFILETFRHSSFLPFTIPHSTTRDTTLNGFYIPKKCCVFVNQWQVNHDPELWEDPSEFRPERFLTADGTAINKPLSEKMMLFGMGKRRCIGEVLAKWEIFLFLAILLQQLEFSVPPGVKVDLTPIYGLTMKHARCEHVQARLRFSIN
Sequence of Pyruvate kinase (Leishmania mexicana) (Q27686 2-499 E452W): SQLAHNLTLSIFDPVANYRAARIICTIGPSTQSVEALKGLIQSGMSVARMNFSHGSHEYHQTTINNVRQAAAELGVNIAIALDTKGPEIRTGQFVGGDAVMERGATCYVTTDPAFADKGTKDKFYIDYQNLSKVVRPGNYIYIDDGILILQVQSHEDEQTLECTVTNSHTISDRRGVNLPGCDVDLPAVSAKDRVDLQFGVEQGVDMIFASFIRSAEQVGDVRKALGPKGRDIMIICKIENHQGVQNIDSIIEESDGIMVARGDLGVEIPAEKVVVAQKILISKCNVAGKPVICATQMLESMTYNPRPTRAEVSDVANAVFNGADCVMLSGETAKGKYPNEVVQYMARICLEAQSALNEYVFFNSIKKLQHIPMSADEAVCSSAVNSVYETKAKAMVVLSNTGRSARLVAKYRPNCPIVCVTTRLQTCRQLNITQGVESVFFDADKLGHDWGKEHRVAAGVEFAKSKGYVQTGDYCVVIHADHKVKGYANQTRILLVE
Sequence of Guanine nucleotide-binding protein G(i) subunit alpha-1 (Homo sapiens) (P63096 whole entry, looked up): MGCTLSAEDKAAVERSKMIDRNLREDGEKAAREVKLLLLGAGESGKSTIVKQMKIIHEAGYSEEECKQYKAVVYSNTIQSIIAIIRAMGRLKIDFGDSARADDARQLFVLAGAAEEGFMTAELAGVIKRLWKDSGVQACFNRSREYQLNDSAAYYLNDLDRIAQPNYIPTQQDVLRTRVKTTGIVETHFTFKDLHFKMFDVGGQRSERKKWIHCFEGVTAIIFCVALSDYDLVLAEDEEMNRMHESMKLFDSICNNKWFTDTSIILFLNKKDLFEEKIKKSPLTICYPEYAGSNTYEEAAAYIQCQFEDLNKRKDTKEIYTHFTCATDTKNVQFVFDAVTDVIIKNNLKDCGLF
Sequence of Glucocorticoid receptor (Homo sapiens) (P04150 whole entry, looked up, the tested form may be a part): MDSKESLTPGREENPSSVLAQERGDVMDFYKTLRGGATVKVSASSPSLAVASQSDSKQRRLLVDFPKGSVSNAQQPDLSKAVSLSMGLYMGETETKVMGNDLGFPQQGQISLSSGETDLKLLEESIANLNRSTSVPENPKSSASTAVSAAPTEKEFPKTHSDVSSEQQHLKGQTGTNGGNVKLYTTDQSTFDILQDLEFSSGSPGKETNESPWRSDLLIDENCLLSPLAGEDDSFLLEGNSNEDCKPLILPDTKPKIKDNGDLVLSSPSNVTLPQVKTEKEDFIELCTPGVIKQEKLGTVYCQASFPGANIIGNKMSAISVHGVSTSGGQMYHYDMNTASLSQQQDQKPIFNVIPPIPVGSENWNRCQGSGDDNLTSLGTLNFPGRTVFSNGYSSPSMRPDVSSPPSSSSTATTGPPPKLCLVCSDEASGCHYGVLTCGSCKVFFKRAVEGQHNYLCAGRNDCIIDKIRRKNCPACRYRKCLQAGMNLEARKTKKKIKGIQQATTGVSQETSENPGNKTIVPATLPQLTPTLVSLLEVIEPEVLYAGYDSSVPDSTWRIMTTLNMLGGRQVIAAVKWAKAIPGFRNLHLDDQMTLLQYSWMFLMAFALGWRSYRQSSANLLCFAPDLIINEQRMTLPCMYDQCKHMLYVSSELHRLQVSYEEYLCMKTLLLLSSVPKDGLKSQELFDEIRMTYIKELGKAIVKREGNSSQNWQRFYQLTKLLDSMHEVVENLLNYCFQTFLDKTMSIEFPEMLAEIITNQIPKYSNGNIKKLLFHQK
Sequence of 3',5'-cyclic-AMP phosphodiesterase 4B (Homo sapiens) (Q07343 whole entry, looked up): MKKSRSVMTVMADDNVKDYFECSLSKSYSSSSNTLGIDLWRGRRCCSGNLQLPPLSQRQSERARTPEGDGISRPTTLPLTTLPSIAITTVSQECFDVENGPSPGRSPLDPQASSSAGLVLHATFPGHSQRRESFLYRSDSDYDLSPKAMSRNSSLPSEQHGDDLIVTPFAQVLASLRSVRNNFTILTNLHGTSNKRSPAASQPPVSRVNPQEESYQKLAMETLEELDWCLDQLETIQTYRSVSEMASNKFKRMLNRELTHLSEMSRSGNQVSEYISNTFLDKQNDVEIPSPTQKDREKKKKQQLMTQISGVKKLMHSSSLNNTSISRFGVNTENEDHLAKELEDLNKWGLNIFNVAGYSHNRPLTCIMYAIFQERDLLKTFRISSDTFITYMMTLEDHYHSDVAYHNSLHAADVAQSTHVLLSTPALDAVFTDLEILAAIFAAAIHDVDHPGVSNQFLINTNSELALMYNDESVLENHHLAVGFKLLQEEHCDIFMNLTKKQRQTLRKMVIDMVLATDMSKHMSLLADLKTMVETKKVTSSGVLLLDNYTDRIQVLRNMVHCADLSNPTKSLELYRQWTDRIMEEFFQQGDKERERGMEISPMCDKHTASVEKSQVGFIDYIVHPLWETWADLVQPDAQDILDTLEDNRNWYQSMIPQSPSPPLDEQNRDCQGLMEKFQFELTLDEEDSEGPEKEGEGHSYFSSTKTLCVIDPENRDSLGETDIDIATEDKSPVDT
Sequence of Alpha-galactosidase A (Homo sapiens) (P06280 whole entry, looked up): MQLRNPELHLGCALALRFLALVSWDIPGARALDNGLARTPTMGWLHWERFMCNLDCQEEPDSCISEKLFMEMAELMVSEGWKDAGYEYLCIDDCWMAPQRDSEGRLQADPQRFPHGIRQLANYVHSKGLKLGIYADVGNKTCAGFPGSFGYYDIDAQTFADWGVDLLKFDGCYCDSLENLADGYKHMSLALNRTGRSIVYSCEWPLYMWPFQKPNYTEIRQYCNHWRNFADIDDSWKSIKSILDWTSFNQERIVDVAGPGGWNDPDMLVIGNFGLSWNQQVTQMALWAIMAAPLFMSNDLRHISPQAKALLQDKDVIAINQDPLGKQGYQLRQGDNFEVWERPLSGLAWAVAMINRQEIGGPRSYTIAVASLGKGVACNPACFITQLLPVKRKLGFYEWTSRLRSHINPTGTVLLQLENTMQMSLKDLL

CN1[C@@H]2CC[C@H]1CC(NC(=O)c1nn(C)c3ccccc13)C2 (stereo partly drawn)
inactive: activity change, negative = inhibition [1] -1.02% [at 38 µM] | Potency [2] | activity change, negative = inhibition [3] -9.68% [at 38 µM] | Potency [4] > 46 µM | Potency [5] > 46 µM | Potency [6] | Potency [7] | outcome [8] | outcome [9] | outcome [10] | outcome [11] | Potency [12]

C[C@@H]1C[C@@H]2[C@H]3CCC4=CC(=O)C=C[C@]4(C)[C@]3(Cl)[C@@H](O)C[C@@]2(C)[C@@]1(O)C(=O)CO
inactive: activity change, negative = inhibition [1] 12.5% [at 38 µM] | Potency [2] | activity change, negative = inhibition [3] 6.53% [at 38 µM] | activity, negative = inhibition [13] 3.18% [at 38 µM] | Potency [6] | Potency [7] | outcome [8] | outcome [9] | outcome [10] | outcome [11] | Potency [12]

COc1cc2c3cc1Oc1cc(ccc1O)C[C@@H]1c4c(cc(OC)c(O)c4Oc4ccc(cc4)C[C@H]3[N+](C)(C)CC2)CC[N+]1(C)C
inactive: activity change, negative = inhibition [1] 5.87% | Potency [2] | activity change, negative = inhibition [3] 0.638% | activity, negative = inhibition [13] 21.4% | Potency [6] | Potency [7]

CCCCCCCCCCCCCCCC(=O)NC[C@@H](COP(=O)([O-])OCC[N+](C)(C)C)OCC
active: activity change, negative = inhibition [3] 16.7% [at 38 µM]
inactive: activity change, negative = inhibition [1] -23.3% [at 38 µM] | Potency [2] | Potency [4] > 46 µM | Potency [5] > 46 µM | Potency [6] | Potency [7] | outcome [8] | outcome [9] | outcome [10] | outcome [11] | Potency [12]

Cc1cc(C)c2c(SCc3ccc(Cl)cc3Cl)nc(N)nc2n1
active: Potency [2] 3.16 µM
inactive: activity change, negative = inhibition [1] 0.307% | activity change, negative = inhibition [3] -14.4% | Potency [4] > 46 µM | Potency [5] > 9.22 µM | Potency [6] | Potency [7]

C=C(C)[C@@H]1CC=C(C(=O)O)CC1
inactive: activity change, negative = inhibition [1] 3.75% [at 38 µM] | Potency [2] | activity change, negative = inhibition [3] -3.51% [at 38 µM] | Potency [4] > 46 µM | Potency [5] > 46 µM | Potency [6] | Potency [7] | outcome [8] | outcome [9] | outcome [10] | outcome [11] | Potency [12]

Nc1c2c(nc3ccccc13)CCC[C@H]2O
inactive: activity change, negative = inhibition [1] 1.75% [at 38 µM] | activity change, negative = inhibition [3] 0.441% [at 38 µM] | Potency [4] > 46 µM | Potency [5] > 46 µM | Potency [6] | Potency [7] | outcome [8] | outcome [9] | outcome [10] | outcome [11] | Potency [12]
active: Potency [2] 10 µM

Cc1ccc(C(=O)O[C@@H](C(=O)O)[C@@H](OC(=O)c2ccc(C)cc2)C(=O)O)cc1 (tested in a mixture with another compound)
inactive: activity change, negative = inhibition [1] -1.5% [at 38 µM] | Potency [2] | activity change, negative = inhibition [3] 0.143% [at 38 µM] | activity, negative = inhibition [13] 0.98% [at 38 µM] | Potency [7] | outcome [8] | outcome [9] | outcome [11] | Potency [12]

C[C@H](N)C(=O)OC(C)(C)Cc1ccc(Cl)cc1
inactive: activity change, negative = inhibition [1] 9.46% [at 38 µM] | activity change, negative = inhibition [3] 18.9% [at 38 µM] | activity, negative = inhibition [13] 24.9% [at 38 µM] | Potency [6] | Potency [7] | outcome [8] | outcome [9] | outcome [10] | outcome [11] | Potency [12]
active: Potency [2] 0.631 µM

C=C(NC(=O)C(=C)NC(=O)c1csc(C2=N[C@@H]3c4csc(n4)[C@@H]4NC(=O)c5csc(n5)[C@@H]([C@](C)(O)[C@H](C)O)NC(=O)[C@@H]5CSC(=N5)/C(=C/C)NC(=O)[C@@H]([C@H](C)O)NC(=O)c5csc(n5)[C@]3(CC2)NC(=O)[C@@H](C)NC(=O)C(=C)NC(=O)[C@@H](C)NC(=O)[C@@H]([C@@H](C)CC)N[C@H]2C=Cc3c([C@H](C)O)cc(nc3[C@@H]2O)C(=O)O[C@H]4C)n1)C(N)=O
inactive: activity change, negative = inhibition [1] -15.7% [at 17.2 µM] | Potency [2] | activity, negative = inhibition [13] -4.53% [at 17.2 µM] | Potency [4] > 20.6 µM | Potency [5] > 20.6 µM | Potency [6] | Potency [7]

O=S(=O)(NCCNC/C=C\c1ccc(Br)cc1)c1cccc2cnccc12
inactive: activity change, negative = inhibition [1] 2.61% [at 38 µM] | activity change, negative = inhibition [3] -7.5% [at 38 µM] | Potency [4] > 46 µM | Potency [5] > 46 µM | Potency [6] | outcome [8] | outcome [9] | outcome [10] | outcome [11] | Potency [12]
active: Potency [2] 2 µM

CC(=O)[C@@H]1CC[C@@H]2[C@@H]3CC=C4C[C@H](OS(=O)(=O)O)CC[C@@]4(C)[C@H]3CC[C@]21C
inactive: activity change, negative = inhibition [1] 12.4% [at 38 µM] | Potency [2] | activity change, negative = inhibition [3] 1.64% [at 38 µM] | Potency [4] > 46 µM | Potency [5] > 46 µM | Potency [6] | Potency [7] | outcome [8] | outcome [9] | outcome [10] | outcome [11] | Potency [12]

OC[C@@H]1O[C@@H](n2cnc3c(NC4CCCCC4)ncnc32)[C@@H](O)[C@H]1O
inactive: activity change, negative = inhibition [1] -12.8% [at 38 µM] | Potency [2] | activity change, negative = inhibition [3] 1.85% [at 38 µM] | Potency [4] > 46 µM | Potency [5] > 46 µM | Potency [7] | outcome [8] | outcome [9] | outcome [10] | outcome [11] | Potency [12]

From PubChem BioAssay (NCATS)
